# Compound activity (PubChem)
# Sampled rows, rich in hits. Any-hit rate of the full collection: about 11%.
# 3T3 cytotox – kills NIH 3T3 cells. NIH 3T3 viability, CellTiter-Glo ATP luminescence, 48-72 h. Potency, µM (series often up to 96.7 µM), without a hit: at the highest dose activity change, negative = cytotoxicity, actives largely listed as inhibitors. 94,000 tested, 4.3% active. AID 1345082; also: nearly all actives have a fitted effect of over 55% in size
#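 Viability of NIH 3T3 cells after 48 or 72 hr compound treatment at 37 °C was assessed by CellTiter-Glo, with luminescence imaged following a 10 min room-temperature step.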
# hNpr1 antagonist – antagonists of human natriuretic peptide receptor Npr1. P16066. HEK293 hNpr1 GloSensor cGMP, ANP-stimulated luminescence. Potency, µM (series often up to 46.3 µM), without a hit: at the top dose activity change, negative = inhibition, actives largely listed as inhibitors. 76,000 tested, 1.6% active. AID 1347048; calls by dose curve; also: nearly all actives have a fitted effect of over 60% in size
#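 HEK293 cells stably expressing human Npr1 and cGMP GloSensor pGS-40F, loaded 2 h with 2% GloSensor reagent, given compound 30 min at room temperature. Luminescence read before and 20 min after 0.1 nM hNppA.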
# HEK cytotox – kills HEK 293 cells | 94,000 tested, 6.6% active | HEK 293 viability, ATP luminescence (CellTiter-Glo), 48-72 h | AID 1345083 | Potency, µM (highest dose often 115 µM), without a hit: at the top dose activity change, negative = cytotoxicity, most hits filed as inhibitors; also: nearly all actives have a fitted effect of over 60% in size
#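 Cells seeded first (HEK 293, 250 cells/well), then compound added by pintool. Incubation ran 48 or 72 hr at 37 degree Celsius. CellTiter-Glo was added and luminescence imaged after 10 min at room temperature.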
# Luciferase inh – blocks purified firefly luciferase enzyme activity; P08659; purified P. pyralis luciferase, luminescence, biochemical; Potency, µM (titrated, usually from 115 µM), most hits filed as inhibitors; 76,000 tested, 2.5% active; also: nearly all actives have a fitted effect of over 65% in size
# Target sequence (P08659 whole entry, looked up): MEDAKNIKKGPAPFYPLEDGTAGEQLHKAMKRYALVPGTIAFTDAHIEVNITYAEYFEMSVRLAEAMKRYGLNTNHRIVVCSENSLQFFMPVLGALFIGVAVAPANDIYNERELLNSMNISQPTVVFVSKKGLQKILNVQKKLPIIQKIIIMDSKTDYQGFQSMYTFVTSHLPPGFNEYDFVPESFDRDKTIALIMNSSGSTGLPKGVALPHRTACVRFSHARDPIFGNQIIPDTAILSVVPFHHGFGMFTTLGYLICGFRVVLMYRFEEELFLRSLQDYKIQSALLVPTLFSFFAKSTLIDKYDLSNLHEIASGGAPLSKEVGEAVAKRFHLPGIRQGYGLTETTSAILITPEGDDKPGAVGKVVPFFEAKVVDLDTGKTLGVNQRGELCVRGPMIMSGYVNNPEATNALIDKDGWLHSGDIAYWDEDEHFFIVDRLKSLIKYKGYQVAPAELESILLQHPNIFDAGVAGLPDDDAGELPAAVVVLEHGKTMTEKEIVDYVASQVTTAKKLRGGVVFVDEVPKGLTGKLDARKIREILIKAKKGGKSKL
#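 Luminescence read by CCD imager after adding enzyme (10nM final) to wells holding compound, titrated in qHTS. Substrates 10uM each D-luciferin and ATP; buffer 50mM Tris acetate pH 7.5, 10mM Mg acetate, Tween-20, BSA.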
# Numbers without * were called inactive; i = inactive; ? = inconclusive; . = no result shown; ! = not active in a repeat; [ ] = another dose, or the depositor's remark. Unless noted, calls follow the shape of the dose curve; as a rule, active = well fitted curve in the direction sought with a large enough effect; inconclusive = small, poorly fitted or top-dose-only effect, or another doubt; inactive = no such curve, though single readings can be large; an effect the other way counts as inactive or inconclusive. % is scaled to controls: 0 for no effect and ±100 for the full control effect; potency is read from the fitted curve at half-maximal effect.
SMILES,3T3 cytotox,hNpr1 antagonist,HEK cytotox,Luciferase inh
COCCN1C(=O)[C@@H]2C[C@@H](CN2C2CCCC2)Oc2ccccc21,-30%[138 µM],-12%[70.6 µM],?,i
O=C(NC1CCCCC1)O[C@@H]1CO[C@H]2[C@@H]1OC[C@@H]2n1nnnc1Sc1ncccn1,-8%[174 µM],6%[70.6 µM],-11%[172 µM],i
COc1ccc(C2Cn3cnc(C(=O)N4CCC(C(=O)Nc5cccc(Cl)c5)CC4)c3CO2)cc1 (stereo unspecified),-2%,-24%,?,40µM*
CC1=C[C@@H](CNC(=O)COc2ccccc2)[C@H](C(C)C)C[C@H]1CC(=O)NCCN1CCOCC1,-20%,-2%,-18%,i
CNC(=O)c1cc(-c2ccc([S+](C)(=O)[O-])cc2)cc2c1OCCN2Cc1cccnc1,8.9µM*,-4%[70.6 µM],-23%[172 µM],i
Cn1nc(C(=O)N2CCN(c3cc(-c4ccccc4)[nH]n3)CC2)c2ccccc21,?,6%,?,i
O=C(NCc1cccnc1)[C@@H]1C[C@@H](c2ccc(F)cc2)N(CCOc2ccccc2)C1,?,-18%[70.6 µM],?,i
O=C(c1ccccc1)N1CCC2(C1)C(=O)N(CCc1ccccc1)c1ccccc12 (stereo unspecified),?,-11%,35µM*!,i
CC(=O)Nc1cccc(C(=O)NC2CCCN(c3cc(-c4ccc(F)cc4)[nH]n3)C2)c1 (stereo unspecified),-21%,-1%,?,?
O=C(c1ccccc1)N1CCC2(CC1)CC(N(Cc1ccc(F)cc1)C1CC1)CCO2 (stereo unspecified),?,-22%,45µM*,i
COc1ccc(-c2cc3c(nc2-c2ccccc2)nc(C(=O)NCCN(C)C)n3C)cn1,79µM*,3%[70.6 µM],?,i
COCCNC(=O)C1CCCN1Cc1cccc(-c2ccc(C)c(Cl)c2)c1 (stereo unspecified),35µM*,.,40µM*,.
Cc1cccc(NC(=O)Nc2ccc(C)n(CC(=O)O)c2=O)c1,i,2%,12%,16µM*
CC(=O)N1CCC2(CC1)CN(C(=O)Cc1cccc(O)c1)Cc1ccccc1O2,-4%,.,2%,.
CC(Oc1ccccc1)C(=O)N1CC(Oc2cccc(-c3nc(-c4ccccc4)no3)c2)C1 (stereo unspecified),28µM*,-27%,32µM*,?
COc1ccc(C(=O)N2CCC(n3cc(-c4nc(C(C)C)no4)nn3)C2)cc1OC (stereo unspecified),-15%,0%,-8%,i
Cc1csc(NC(=O)c2ccc3c(c2)OCCN(CCC(F)(F)F)C3)n1,?,-9%[70.6 µM],79µM*,?
COCc1ccc2c(c1)c(OC(C)(C)C(=O)NCCc1cccnc1)nn2CCC(C)C,?,3%[70.6 µM],?,i
CCN(CC)C(=O)CCc1c(C)nn(-c2ccccc2C)c1Oc1cccc(F)c1,?,-16%,40µM*,i
CCOCCCNC(=O)c1cc(-c2ccccc2C(F)(F)F)nc2c1cnn2C,-16%,.,-11%,.
O=[S+]([O-])(NC1CCCN(c2ccnc3ccnn23)C1)c1ccccc1 (stereo unspecified),?,.,-31%,.
COc1cccc(CN2CCCC(N3CCN(c4cccc(C(F)(F)F)c4)CC3)C2)c1O (stereo unspecified),?,-14%,32µM*,i
CCOc1ccccc1-c1noc(-c2nc(C)no2)n1,-10%,6%,-17%,i
COCCOC1CCOC2(CCN(C(=O)CCc3ccc(OC)cc3)CC2)C1 (stereo unspecified),-23%,19%,-4%,i
COc1ncccc1-c1ncc2c(n1)OCCN(Cc1ccc(F)cc1F)C2=O,?,-7%[70.6 µM],-29%[172 µM],i
SMILES,3T3 cytotox,hNpr1 antagonist,HEK cytotox,Luciferase inh
CCCCNC(=O)c1cccc2c1CCN2C(=O)Nc1ccc(C)cc1,?,1.4µM*,?,?
NCCC(=O)N1CCCC(N2CCN(Cc3ccc4c(c3)OCO4)CC2)C1 (stereo unspecified),-4%,5%,-6%,i
COCc1nncn1C1CCN(S(=O)(=O)c2cc(Cl)ccc2OC)CC1,-3%,4%,-3%,i
COc1ccc(-c2nc3cc(C)ccc3cc2CN2CCCC(C(N)=O)C2)cc1 (stereo unspecified),?,1%,?,i
C=CCN1C[C@H]2COc3c(OCC)cccc3[C@H]2N(C(=O)OC)CCC1=O,?,.,-19%,.
Cc1noc(C)c1Cn1cc2c3c(cccc31)[C@H](CC(C)C)N[C@H](C(=O)N1CCOCC1)C2,-21%,0%,?,i
CNC(=O)c1cc(C)nc2onc(C3CCCN([S+](=O)([O-])C(C)C)C3)c12 (stereo unspecified),2%,.,3%,.
COc1ccc(-c2cn(C)c(=O)n3cc(COc4ccc(C(=O)O)cc4)nc23)c(C)c1,?,3%[70.6 µM],?,i
CC1CCC2(CC1)NC(=O)N(CC(=O)Nc1ccc(C(C)C)cc1)C2=O (stereo unspecified),?,4%,28µM*,i
O=C(c1ccc(Cl)cc1)N1CCC(n2cc(-c3nc(-c4ccccc4)no3)nn2)C1 (stereo unspecified),-55%,?,22µM*,?
COc1ccc2nc([C@H]3CCN(Cc4cccnc4)C3)[nH]c2c1,-17%[174 µM],2%[70.6 µM],-1%[172 µM],71µM*
O=C(N[C@H]1CCN2C(=O)c3cc(-c4ccc5c(c4)OCO5)ccc3NC(=O)[C@H]12)c1cccc(F)c1,79µM*,-11%,?,i
CC(C)NC(=O)c1ccc(-c2nnc3ccc(NC(=O)C4CCC4)cn23)cc1,-13%,-1%,?,i
COc1ccc(-c2ccc(C(=O)N3CCCCC3)cc2)nn1,28µM*,.,?,.
Cc1ccc2cc(CCC(=O)N3CCOCC3)c(=O)[nH]c2c1,3%,-15%,-4%,32µM*
Cc1ccc(-n2cccc2CC(=O)N(C)Cc2ccco2)cc1,?,-17%,?,?
COc1ccc(Nc2ccnc(N3CCCC3C(=O)NCC(F)F)n2)cc1 (stereo unspecified),-29%,.,-24%,.
CC(=O)N1CCCC1C(=O)N1CCC(N2Cc3cccn3C2=O)CC1 (stereo unspecified),-21%,.,-2%,.
O=C(c1cccc(Cl)c1)N1CCC2(CC1)CCN(Cc1cccs1)c1ccccc1O2,?,-5%,28µM*,i
Cn1c(=O)c2c(ncn2CC(=O)N2CCCC(Cc3nc(C4CCOCC4)no3)C2)n(C)c1=O (stereo unspecified),-33%,1%,-5%,i
